Drawing on PubChem BioAssay (NCI), this text covers growth for 14 molecules.

About 83,000 compounds went through this panel and 20% of them were active in at least one assay; those are over-represented in the sample as a whole.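 Cell lines were cultured in 96-well plates, exposed to a single compound concentration, and assessed for percent growth 48 hours later.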 Values without a mark were called inactive. Calls of active or inactive are those of the source. How the source made its calls: active means growth percent below 10; inactive means the rest.

The subject of this test is MDA-MB-468 breast. Put plainly: NCI-60 one-dose screen, 48 h (100 = growth as untreated, 0 = no growth, -100 = all killed). Conditions: 10 µM unless noted.
Consider `O=C(c1ccc(F)c(Cl)c1)N1c2ccccc2Sc2ccccc21`, for which the growth is 63.1%.
Consider `COc1ccc(/C=C(\C#N)c2cc(OC)c(OC)c(OC)c2)cc1`, for which the growth was -10.8% (active).
Then `CCCCc1n(Cc2ccc3ccccc3n2)cc[n+]1Cc1ccc2ccccc2c1`, with -31.4% (active); and `C=C1N(C)c2ccc(Cl)cc2C1(C)C`, with 5.23% (active); and `CC(C)(C)CC(C)(C)NC(=O)Nc1ncccc1OCc1ccccc1`, with 96%.
As for `CC(=O)OC[C@]12CC[C@@H](C(=O)/C=C/c3cccnc3)[C@@H]1[C@H]1CC[C@@H]3[C@@]4(C)CC[C@H](OC(C)=O)C(C)(C)[C@@H]4CC[C@@]3(C)[C@]1(C)CC2`, the growth was -44% (active).
On to `O=C(Nc1ccc(Cl)cc1)Nc1nc2ccc([N+](=O)[O-])cc2s1`, for which the growth was -36.7% (active).
Take `CC1C(=NC(=O)c2cnccn2)C(C)C(c2ccc(Cl)cc2)NC1c1ccncc1` (centres undefined): the growth was 92.9%.
`CCCCCCCCc1cc(Cl)c(O)c(Cl)c1`: the growth is 119%.
For the molecule `COc1ccc(-c2nc3cc(Cl)c(Cl)cc3n2CC(=O)N=Nc2c(O)[nH]c3ccc(OC)cc23)cc1`, the growth was 42.4%.
For the molecule `CCCCCCCCn1ccc2cc(NC(=O)CN3CCN(c4nc(C)cc(Cl)n4)CC3)ccc21`, the growth is 92.8%.
On to `O=C1/C(=C/c2ccccc2)COc2ccc(O)cc21`, for which the growth was 87.8%.
As for `CN(C)CCCN(c1nc(C(Cl)(Cl)Cl)ns1)c1nc(C(Cl)(Cl)Cl)ns1`, the growth was 14.5%.
Turning to `Cc1ccc(-c2nn(-c3ccccc3)cc2C=C2C(=O)ON=C2C(C)C)cc1`, the growth was 94%.
